Assay outcomes from PubChem BioAssay.
An excerpt weighted towards active compounds, which were near 7.3% of everything screened.
IP6K1 inh – inhibitors of human IP6K1; activity change, % (series mostly up to about 58 µM); Q92551; actives 0.81% (n = 140,000); IP6K1 kinase, ADP-Glo luminescence, 2 h; stronger effect = lower value; in the data active means activity change below about -25%
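ADP-Glo luminescence measures ADP made by human IP6K1 during a 2 h RT reaction with ATP/IP6 (mix at 1.3 mM/130 uM); top library doses 57.5 and 19.1 uM final.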
3T3 cytotox – NIH 3T3 cell cytotoxicity; NIH 3T3 viability, CellTiter-Glo ATP luminescence, 48-72 h; Potency, µM (top dose mostly 96.7 µM), inactives show at the highest dose activity change, negative = cytotoxicity, usual class: inhibitors; actives 4.3% (n = 94,000); AID 1345082; further: potency means the concentration at half of the fitted maximal effect; nearly all actives have a fitted effect of over 55% in size
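NIH 3T3 cells at 400 cells/well received 23 nL of compound by pintool and were incubated 48 or 72 h at 37 °C. Viability was read as ATP-coupled CellTiter-Glo luminescence.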
HEK293 viab – counter-screen for SNCA expression inhibitors: cell viability; HEK-293-SNCA-luc viability, GF-AFC fluorescence, 24 h; Potency, µM (series often up to 57.1 µM), inactives show at the top dose activity change, negative = cytotoxicity, usual class: cytotoxic; actives 0.12% (n = 150,000); AID 1671193;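 further: potency means the concentration at half of the fitted maximal effect; 0% = DMSO-treated cells and -100% = medium-only wells without cells; nearly all actives have a fitted effect of over 30% in size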
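Cytotoxicity counterscreen: after 24 h compound treatment of genome-edited SNCA-luciferase HEK-293 cells, live-cell protease substrate GF-AFC read by fluorescence after 30 min; activity scaled between DMSO (0%) and medium-only (-100%), curves Hill-fitted.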
SNCA expr inh – inhibitors of alpha-synuclein (SNCA) gene expression; AID 1671194; HEK-293 SNCA-luciferase knock-in, luminescence, 24 h; actives 0.17% (n = 140,000); Potency, µM (series often up to 57.2 µM), inactives show at the highest dose activity change, negative = inhibition, actives largely listed as inhibitors;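 further: potency means the concentration at half of the fitted maximal effect; plate controls were DMSO cells for no effect and cell-free wells for full effect; nearly all actives have a fitted effect of over 45% in size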
FLuc inh – Photinus pyralis luciferase inhibition. P08659. AID 1347043. purified P. pyralis luciferase, luminescence, biochemical. actives 2.5% (n = 76,000). Potency, µM (top dose mostly 115 µM), actives largely listed as inhibitors; further: potency means the concentration at half of the fitted maximal effect; nearly all actives have a fitted effect of over 65% in size
Target sequence (P08659 whole entry, looked up): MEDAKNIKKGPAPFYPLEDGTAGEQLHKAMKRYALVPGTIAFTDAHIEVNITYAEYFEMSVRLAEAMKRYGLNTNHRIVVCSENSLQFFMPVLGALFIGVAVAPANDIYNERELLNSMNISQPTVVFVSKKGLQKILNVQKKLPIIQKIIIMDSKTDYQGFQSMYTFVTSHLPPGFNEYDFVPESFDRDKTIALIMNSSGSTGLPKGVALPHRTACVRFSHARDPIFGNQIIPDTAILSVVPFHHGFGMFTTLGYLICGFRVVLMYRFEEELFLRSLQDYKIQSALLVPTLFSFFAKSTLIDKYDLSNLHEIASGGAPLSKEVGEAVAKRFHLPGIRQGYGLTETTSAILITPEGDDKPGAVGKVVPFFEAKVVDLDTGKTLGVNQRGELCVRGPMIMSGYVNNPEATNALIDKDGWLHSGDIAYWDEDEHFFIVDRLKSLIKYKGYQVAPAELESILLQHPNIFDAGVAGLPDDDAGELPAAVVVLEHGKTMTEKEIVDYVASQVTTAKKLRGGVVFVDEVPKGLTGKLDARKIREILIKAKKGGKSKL
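Luminescence read by CCD imager after adding enzyme (10nM final) to wells holding compound, titrated in qHTS. Substrates 10uM each D-luciferin and ATP; buffer 50mM Tris acetate pH 7.5, 10mM Mg acetate, Tween-20, BSA.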
HEK cytotox – HEK 293 cell cytotoxicity; HEK 293 viability, ATP luminescence (CellTiter-Glo), 48-72 h; Potency, µM (titrated, usually from 115 µM), for inactives: top-dose activity change, negative = cytotoxicity, hits mostly inhibitors; actives 6.6% (n = 94,000); AID 1345083; further: potency means the concentration at half of the fitted maximal effect; nearly all actives have a fitted effect of over 60% in size
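HEK 293 seeded at 250 cells/well receive compound via pintool. After 48 or 72 hr at 37 degree Celsius, 5% CO2 and 95% humidity, CellTiter-Glo is dispensed and luminescence read following 10 min at room temperature.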
Active calls of the source: *; i = inactive; ? = inconclusive; / = no result given; [ ] = remark or other dose. Unless noted, the call rests on the fitted dose curve; in most records, active means well fitted curve in the direction sought with a large enough effect; inconclusive means small, poorly fitted or top-dose-only effect, or another doubt; inactive means no such curve, though single readings can be large; an effect the other way counts as inactive or inconclusive. Unless noted, on the % scale 0 is the no-effect control and ±100 the full control effect.

SMILES	IP6K1 inh	3T3 cytotox	HEK293 viab	SNCA expr inh	FLuc inh	HEK cytotox
O=C(Nc1ccccc1)c1nnn2c1CN(Cc1ccccc1)C(=O)CC2	-13	100µM*	3%[87.6 µM]	13%[87.6 µM]	i	i
CCOc1ccc(CC(=O)N2CCCN(C)c3ccccc32)cc1	-1	?	7%	0%	i	89µM*
O=C(NCc1cccnc1)c1ccc2nnc(Cc3ccco3)n2c1	-15	-1%[138 µM]	-10%[87.6 µM]	-1%[87.6 µM]	/	-6%[172 µM]
CNC(=O)c1cc(C2CC2)nc2c1c(C1CCCN(C(=O)c3ccc(F)cc3)C1)nn2C (configuration not stated)	-9	?	/	/	/	?
CC(CCc1ccccc1)NC(=O)CN1C(=O)NC(c2ccc(Cl)cc2)C2=C1COC2=O (configuration not stated)	-1	?	-19%	-21%	i	40µM*
CC1=C[C@@H](CNCc2ccccn2)[C@H](C(C)C)C[C@H]1Cc1nnc(-c2ccc(N(C)C)cc2)o1	3	?	?	?	i	11µM*
Cc1ccc(C2Cn3nnc(C(=O)N4CCC(C(=O)NCc5cccc(C)c5)CC4)c3CO2)cc1 (configuration not stated)	5	i	3%	31%	?	3%
CC(=O)N1CCCN(c2ncnc3c2CN(c2cccc(C)c2)C(=O)CN3C)CC1	3	-8%	-7%	5%	/	i
COc1ccc(C(=O)N2CCC(C(=O)N3CCCC(c4nc5ncccc5[nH]4)C3)CC2)cc1 (configuration not stated)	15	-10%	-4%	-13%	/	-7%
CC1(C)[C@H]2CC[C@@H](CNC(=O)N3CCCC3)[C@@H]1C2	6	?	2%[87.6 µM]	6%[87.6 µM]	i	63µM*
O=C(c1ccccc1Cl)N1CCc2nc(-c3ccc(Cl)cc3)nc(-c3ccccc3)c2C1	-11	?	1%	28%	?	25µM*
CC(C)(C)CC(=O)N1C[C@@H](CO)[C@H](c2nc(-c3ccncc3)no2)C1	-11	-24%	-3%	-15%	i	-13%
COC(=O)N1CCCN(c2nccc(Nc3ccc(C)cc3)n2)C1	-15	35µM*	-13%[12.5 µM]	110%[87.6 µM]	/	50µM*
CN1CCC2(C1)CN(Cc1ccccc1)c1ccc(C(=O)NCCOc3ccccc3)cc12 (configuration not stated)	-1	?	4%	20%	i	32µM*
Cc1ccc(C(=O)N2CCN(c3nccc(Nc4ccccc4Cl)n3)CC2)cc1	15	?	?	-21%	/	22µM*
COC(=O)C1=C(C)N=C2SC=C(CC(=O)NCCc3ccccc3)N2C1c1cccc(OC)c1 (configuration not stated)	12	?	1%	2%	i	45µM*
CC1=C[C@@H](CN2CCN(c3ccccn3)CC2)[C@H](C(C)C)C[C@H]1Cc1nnc(C)o1	-7	?	-15%[87.6 µM]	-23%[87.6 µM]	i	?
Cn1ncc2c(C(=O)NCCc3c[nH]c4ccccc34)cc(-c3ccc(C(F)(F)F)cc3)nc21	-6	40µM*	/	/	/	?
O=[S+]([O-])(NC1CCN(c2nccc(Nc3ccccc3Cl)n2)CC1)c1cccs1	-2	?	8%	-4%	/	?
CN(C)c1ccc(NC(=O)c2cc(-c3ccccc3C(F)(F)F)nc3c2cnn3C)cc1	23	?	/	/	/	25µM*
COc1ccc(CN2CCc3nc(C(C)C)nc(-c4ccc(O)cc4)c3C2)cc1	-4	?	-1%	-5%	i	?
CC1CCC2(CC1)NC(=O)N(CC(=O)Nc1ccc(Cl)cc1)C2=O (configuration not stated)	11	11µM*	-19%	6%	i	?
COC(=O)c1ccc2nc(CO[C@H]3CN(Cc4ccc(Cl)cc4)C[C@H]3F)[nH]c2c1	5	89µM*	-10%[87.6 µM]	-26%[87.6 µM]	i	?
CCN1C(=O)CCN(Cc2cn(C)c3ccc(OC)cc23)CC12CCOCC2	4	32µM*	-20%	?	i	?
Cc1nc(N2CCC(NC(=O)c3cccs3)CC2)cc(C(F)(F)F)n1	0	?	-5%	-13%	i	?
SMILES	IP6K1 inh	3T3 cytotox	HEK293 viab	SNCA expr inh	FLuc inh	HEK cytotox
CN1Cc2c(cc(N3CCOCC3)nc2-c2cnn(C)c2)C1=O	15	25µM*	9%[87.6 µM]	97%[87.6 µM]	i	?
Fc1ccc(CN2Cc3[nH]cnc3C[C@H]2c2nc(-c3ccccc3)no2)cc1	6	79µM*	-8%[87.6 µM]	139%[87.6 µM]	45µM*	100µM*
COc1ccc(-c2nccc3c(=O)cc(N4CCN(C)CC4)oc23)cc1OC	-20	?	10%[87.6 µM]	-8%[87.6 µM]	i	i
COc1cccc(-c2cccc(CN3CCCC3C(=O)NCc3cccc(F)c3)c2)c1 (configuration not stated)	0	35µM*	?	26%	/	?
O=C(Nc1ccc2c(N3CCCC3)ncnc2c1)c1cccc(F)c1	14	?	-26%	5%	i	?
O=C(c1ccccc1F)N1CCC(C(=O)N2CCCC(c3nc4ncccc4[nH]3)C2)CC1 (configuration not stated)	8	-21%	-3%	7%	/	-10%
CCCN1C(=O)CCc2cc(NC(=O)c3ccc(C)s3)ccc21	16	?	?	10%	?	35µM*
C#CCNC(=O)[C@@H]1Cc2cn(Cc3c(C)noc3C)c3cccc(c23)[C@H](CC(C)C)N1	22	50µM*	-24%[87.6 µM]	-3%[87.6 µM]	i	40µM*
CN(C)c1cccc(C(=O)NCCC2CCN(C(=O)Nc3cc(F)cc(F)c3)CC2)c1	-4	-25%	-1%	120%	?	?
Cc1nnc2n1CCC(N(C)S(=O)(=O)c1cn(C)cn1)CC2 (configuration not stated)	-8	-6%	-9%	-11%	i	-19%
CCN(CC)Cc1cc(C(=O)N[C@H](c2cccs2)C2CC(O)C2)c(C)o1 (some centres not stated)	10	-15%	-2%	2%	i	-8%
Cc1nc(C)c(C(=O)N2CC(Oc3cccc(-c4nc(-c5ccccc5)no4)c3)C2)s1	-3	?	-13%	5%	?	40µM*
CC(C)NC(=O)Cc1ccc(N(Cc2ccc(F)cc2)C(=O)c2ccco2)cc1	-4	-15%	-4%	-18%	i	-15%
C[S+](=O)([O-])c1cccc(NC(=O)Cc2c[nH]c3ncc(-c4cccnc4)cc23)c1	-10	35µM*	-9%[87.6 µM]	-1%[87.6 µM]	i	?
CC(=O)N1CC[C@H](c2nc3cc(C)ccc3o2)C1	-2	2%[230 µM]	-2%[87.6 µM]	85%[87.6 µM]	i	i
O=C(Nc1ccc2c(N3CCOCC3)ncnc2c1)c1ccccc1C(F)(F)F	4	28µM*	-13%	?	i	?
